The record followed here is PubChem BioAssay (EPA / NIEHS).

Assay [1] can be described thus: ATG_E_Box_CIS: Attagene CIS-FACTORIAL HepG2 Assay for human Enhancer Box (E-box) (AID 2282936). The note with it: HepG2 E-box cis-reporter transcription, actives raise or lower the signal. The gist of the method: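 Endogenous transcription factor activity was sensed in human HepG2 liver cells through transfected cis-promoter reporter units. After 24 h of dosing, total RNA was reverse-transcribed and reporter cDNA resolved by capillary electrophoresis.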

Assay [2] is described as follows: ATG_M_61_CIS: Attagene CIS-FACTORIAL HepG2 Assay for M61 Transcription Factor (Internal Marker) (AID 2282937). As to conditions: HepG2 Attagene CIS-FACTORIAL M61 internal marker reporter; actives raise or lower the signal. The gist of the method: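 Using transiently transfected HepG2 liver cells, reporter transcript levels were assessed 24 h post-dosing by RT-PCR and capillary electrophoresis. Changes in either direction were fitted relative to DMSO controls.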

Assay [3] can be described thus: ATG_EGR_CIS: Attagene CIS-FACTORIAL HepG2 Assay for human Early Growth Response 1 (EGR1) (AID 2282938). The note with it: HepG2 Attagene CIS-FACTORIAL EGR reporter mRNA; actives raise or lower the signal. The gist of the method: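 Fluorescent capillary-electrophoresis signal of reporter cDNA fragments serves as read-out. HepG2 cells bear transiently transfected cis-promoter reporter units and are exposed 24 h; gain- or loss-of-signal is fitted against DMSO.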

Assay [4] is described as follows: ATG_M_19_CIS: Attagene CIS-FACTORIAL HepG2 Assay for M19 Transcription Factor (Internal Marker) (AID 2282939). The note with it: HepG2 Attagene CIS-FACTORIAL M19 internal marker reporter; actives raise or lower the signal. In a few lines: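 HepG2 cells transiently transfected with cis-regulated multiple reporter transcription units were dosed for 24 h; reporter mRNA was quantified by RT-PCR, 6-FAM primer-extension labelling, HpaI digestion and capillary electrophoresis, with bidirectional fitting against DMSO baseline.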

The nature of assay [5]: ATG_ERE_CIS: Attagene CIS-FACTORIAL HepG2 Assay for Estrogen Response Element (ERE) (AID 2282940). As to conditions: HepG2 ERE cis-reporter, Attagene RNA transcript; actives raise or lower the signal. The gist of the method:
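HepG2 cells transiently transfected with cis-promoter-driven multiplexed reporter transcription units report endogenous TF activity. After 24 h compound exposure, reporter mRNA is quantified by RT-PCR with capillary electrophoresis fluorescence; bidirectional fitting versus DMSO baseline.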

The nature of assay [6]: ATG_Ets_CIS: Attagene CIS-FACTORIAL HepG2 Assay for human Erythroblast Transformation Specific (ETS) (AID 2282941). As to conditions: HepG2 ETS cis-reporter transcription; AC50: actives raise or lower the signal unless noted; outcome: actives raise or lower the signal unless noted. In a few lines: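 Cis-regulated reporter mRNA induction in HepG2 (transient transfection), 24 h exposure, RT-PCR plus capillary electrophoresis detection; DMSO serves as negative control and baseline.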

For assay [7], the target named is Hepatocyte nuclear factor 3-beta (Homo sapiens) (UniProt Q9Y261). Put plainly: ATG_FoxA2_CIS: Attagene CIS-FACTORIAL HepG2 Assay for human Forkhead box A2 (FOXA2) (AID 2282942). As to conditions: HepG2 cis-reporter transcription factor activity, 24 h; actives raise or lower the signal. The gist of the method: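 Fluorescence signal of reporter cDNA fragments, separated by capillary electrophoresis, reflects endogenous transcription factor activity in transfected HepG2 after 24 h. Both increases and decreases fitted against DMSO.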
Hepatocyte nuclear factor 3-beta (Homo sapiens), sequence (Q9Y261 whole entry, looked up, the tested form may be a part): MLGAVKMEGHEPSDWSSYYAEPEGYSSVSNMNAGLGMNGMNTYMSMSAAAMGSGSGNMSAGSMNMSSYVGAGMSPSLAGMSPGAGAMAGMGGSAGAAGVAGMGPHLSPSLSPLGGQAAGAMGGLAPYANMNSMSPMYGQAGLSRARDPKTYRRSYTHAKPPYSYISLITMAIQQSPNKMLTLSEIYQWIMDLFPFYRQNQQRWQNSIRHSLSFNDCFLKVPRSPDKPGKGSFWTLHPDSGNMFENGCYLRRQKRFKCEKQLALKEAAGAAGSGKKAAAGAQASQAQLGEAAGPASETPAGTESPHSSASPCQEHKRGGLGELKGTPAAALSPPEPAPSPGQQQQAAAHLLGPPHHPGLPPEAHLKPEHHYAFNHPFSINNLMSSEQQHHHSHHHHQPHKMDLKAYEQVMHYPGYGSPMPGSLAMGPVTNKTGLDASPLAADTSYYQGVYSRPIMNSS

The nature of assay [8]: ATG_FoxO_CIS: Attagene CIS-FACTORIAL HepG2 Assay for human Forkhead box O (FoxO) (AID 2282943). The note with it: HepG2 Attagene cis-reporter, FoxO element, mRNA; actives raise or lower the signal. In a few lines:
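Values reflect reporter mRNA induction or loss in HepG2 cells 24 h post-dosing, fitted bidirectionally with DMSO as negative control and baseline. Detection used RT-PCR and fluorescence capillary electrophoresis.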

The nature of assay [9]: ATG_GATA_CIS: Attagene CIS-FACTORIAL HepG2 Assay for human GATA Binding Protein (AID 2282944). As to conditions: HepG2 GATA cis-element reporter, Attagene multiplex mRNA; actives raise or lower the signal. In a few lines:
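HepG2 cells transiently transfected with multiplexed cis-element reporter units reflecting endogenous transcription factor activity; reporter mRNA measured after 24 h dosing by RT-PCR, 6-FAM labeling, HpaI digestion and capillary electrophoresis. Bidirectional fitting versus DMSO baseline.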

The nature of assay [10]: ATG_GLI_CIS: Attagene CIS-FACTORIAL HepG2 Assay for human Zinc Finger Protein GLI1 (AID 2282945). As to conditions: HepG2, Attagene cis-factorial reporter mRNA, GLI element; actives raise or lower the signal. The gist of the method: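 HepG2 cells transiently transfected with cis-promoter multiplexed reporter units report endogenous transcription factor activity. After 24 h chemical exposure, reporter mRNA was quantified by RT-PCR, 6-FAM labelling, HpaI digestion and capillary electrophoresis, with bidirectional fitting against DMSO.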

The target in assay [11] is Bile acid receptor (Homo sapiens) (UniProt Q96RI1). Briefly: ATG_IR1_CIS: Attagene CIS-FACTORIAL HepG2 Assay for human Nuclear Receptor Subfamily 1 Group H Member 4 (NR1H4), IR1 submotif (AID 2282946). The note with it: IR1 reporter transcription, actives raise or lower the signal. The gist of the method: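 Readout: reporter transcript levels by RT-PCR with fluorescent capillary electrophoresis, from HepG2 cells transiently transfected with multiplexed cis-regulated reporters and dosed 24 h. Gain- or loss-of-signal fitted versus DMSO negative control.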
Bile acid receptor (Homo sapiens), sequence (Q96RI1 whole entry, looked up): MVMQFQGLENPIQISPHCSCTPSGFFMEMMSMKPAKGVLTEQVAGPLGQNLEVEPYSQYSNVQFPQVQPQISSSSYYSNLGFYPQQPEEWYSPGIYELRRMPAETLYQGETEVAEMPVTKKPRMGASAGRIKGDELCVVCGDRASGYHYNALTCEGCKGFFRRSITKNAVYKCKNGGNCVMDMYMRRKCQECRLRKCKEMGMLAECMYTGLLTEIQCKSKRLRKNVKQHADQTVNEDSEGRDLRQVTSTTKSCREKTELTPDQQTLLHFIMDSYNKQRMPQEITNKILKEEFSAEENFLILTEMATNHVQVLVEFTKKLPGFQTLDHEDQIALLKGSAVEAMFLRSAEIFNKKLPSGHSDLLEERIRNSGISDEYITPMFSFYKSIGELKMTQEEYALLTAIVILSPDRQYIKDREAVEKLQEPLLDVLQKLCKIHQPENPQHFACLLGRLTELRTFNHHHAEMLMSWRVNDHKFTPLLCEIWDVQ

Assay [12] can be described thus: ATG_GRE_CIS: Attagene CIS-FACTORIAL HepG2 Assay for human Glucocorticoid Response Elements (GRE) (AID 2282947). As to conditions: HepG2 GRE cis-reporter, Attagene multiplex mRNA; AC50: actives raise or lower the signal unless noted; outcome: actives raise or lower the signal unless noted. In a few lines: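 Cells (HepG2) bearing transfected cis-promoter reporter transcription units were treated with chemical for 24 hours. Reporter mRNA was measured via RT-PCR with capillary electrophoresis, and activity was fitted in both directions relative to DMSO.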

Assay [13] is described as follows: ATG_ISRE_CIS: Attagene CIS-FACTORIAL HepG2 Assay for human Interferon Regulatory Factor 1 (IRF1) binding to an Interferon-Stimulated Response Element (ISRE) (AID 2282948). The note with it: HepG2 ISRE cis-reporter (Attagene), mRNA transcription readout; actives raise or lower the signal. In a few lines: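 Multiplexed mRNA reporter readout in human liver HepG2 cells: cis-element-driven reporters transfected, compound added for 24 h, transcripts amplified, fluorescently labelled and sized by capillary electrophoresis; curve fitting bidirectional against DMSO.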

Assay [14] is described as follows: ATG_M_32_CIS: Attagene CIS-FACTORIAL HepG2 Assay for M32 Transcription Factor (Internal Marker) (AID 2282949).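 Note: background control marker of the multiplexed CIS panel rather than a real target.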 As to conditions: HepG2 Attagene cis-factorial M32 reporter, mRNA; actives raise or lower the signal. The gist of the method:
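HepG2 transfectants (cis-regulated reporter transcription units) dosed 24 h. Reporter mRNA by RT-PCR plus CE, analysed as gain or loss relative to DMSO.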

Assay [15] is described as follows: ATG_M_06_CIS: Attagene CIS-FACTORIAL HepG2 Assay for M06 Transcription Factor (Internal Marker) (AID 2282950). As to conditions: HepG2 Attagene CIS-FACTORIAL M06 internal marker reporter; actives raise or lower the signal. The gist of the method:
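HepG2 cells transiently transfected with cis-regulated multiple reporter transcription units were exposed to chemical for 24 h; reporter mRNA was quantified by RT-PCR, 6-FAM primer labelling, HpaI digestion and capillary electrophoresis, fitted bidirectionally against DMSO.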

Assay [16] deals with Hypoxia-inducible factor 1-alpha (Homo sapiens) (UniProt Q16665). Briefly: ATG_HIF1a_CIS: Attagene CIS-FACTORIAL HepG2 Assay for human Hypoxia Inducible Factor 1 (HIF1A) (AID 2282951). As to conditions: HepG2 Attagene cis-factorial HIF1a reporter transcription; actives raise or lower the signal. In a few lines:
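Endogenous-TF cis reporter readout, human HepG2 cells, 24 h incubation; mRNA detected via RT-PCR and capillary electrophoresis fluorescence; DMSO-normalised bidirectional fitting.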

Assay [17] addresses Hepatocyte nuclear factor 6 (Homo sapiens) (UniProt Q9UBC0). Briefly: ATG_HNF6_CIS: Attagene CIS-FACTORIAL HepG2 Assay for human Hepatocyte Nuclear Factor 6 (HNF6) (AID 2282952). The note with it: HepG2 Attagene cis-factorial HNF6 reporter transcription; actives raise or lower the signal. In a few lines: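 Readout: fluorescent reporter-transcript fragments resolved by capillary electrophoresis after RT-PCR, reflecting endogenous factor activity in transfected HepG2. Exposure 24 h. Gain or loss of signal fitted bidirectionally against DMSO.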

The target of assay [18] is Heat shock factor protein 1 (Homo sapiens) (UniProt Q00613). Put plainly: ATG_HSE_CIS: Attagene CIS-FACTORIAL HepG2 Assay for human Heat Shock Transcription Factor 1 (HSE) (AID 2282953). The note with it: HepG2 HSE cis-reporter, Attagene RNA transcription; actives raise or lower the signal. In a few lines: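 HepG2 cells transiently transfected with multiple reporter transcription units under cis-regulatory promoter control, measuring endogenous transcription factor activity. After 24 h chemical exposure, reporter mRNA quantified by RT-PCR, fluorescent labelling, HpaI digestion and capillary electrophoresis; bidirectional fit versus DMSO.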
Heat shock factor protein 1 (Homo sapiens), sequence (Q00613 whole entry, looked up): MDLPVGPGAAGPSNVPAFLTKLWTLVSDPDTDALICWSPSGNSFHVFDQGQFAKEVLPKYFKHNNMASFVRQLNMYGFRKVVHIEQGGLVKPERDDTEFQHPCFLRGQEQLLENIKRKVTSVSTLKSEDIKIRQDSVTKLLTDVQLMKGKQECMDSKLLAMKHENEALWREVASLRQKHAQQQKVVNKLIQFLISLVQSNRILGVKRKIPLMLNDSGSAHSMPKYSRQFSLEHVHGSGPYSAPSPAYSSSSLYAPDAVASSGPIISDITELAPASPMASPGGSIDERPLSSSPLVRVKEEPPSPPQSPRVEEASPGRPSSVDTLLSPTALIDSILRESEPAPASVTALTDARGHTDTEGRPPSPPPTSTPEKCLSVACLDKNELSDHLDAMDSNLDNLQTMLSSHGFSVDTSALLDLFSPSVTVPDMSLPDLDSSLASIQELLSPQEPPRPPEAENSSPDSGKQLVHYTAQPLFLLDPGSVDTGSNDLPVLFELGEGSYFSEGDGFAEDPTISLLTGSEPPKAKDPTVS

Assay [19] can be described thus: ATG_PBREM_CIS: Attagene CIS-FACTORIAL HepG2 Assay for human Phenobarbital-responsive Enhancer Module (PBREM) (AID 2282955). The note with it: HepG2 PBREM cis-reporter, Attagene multiplexed transcription; actives raise or lower the signal. The gist of the method: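 Readout: reporter mRNA, fluorescent RT-PCR fragments separated by capillary electrophoresis. System: HepG2 transiently transfected with cis-regulated reporter units. Exposure: 24 h. Analysis: bidirectional, DMSO baseline.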

Assay [20] can be described thus: ATG_MRE_CIS: Attagene CIS-FACTORIAL HepG2 Assay for human Metal Responsive Element (MRE) (AID 2282954). The note with it: HepG2 MRE cis-reporter transcription, Attagene multiplex; actives raise or lower the signal. The gist of the method: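 Cells were transfected with cis-promoter reporter transcription units, then dosed for 24 h. RNA was reverse-transcribed, amplified, fluorescently labelled and resolved by capillary electrophoresis, and activity was fitted in both directions relative to DMSO.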

The source made the active and inactive calls. Rule for the calls: active = hit-call score of the fitted dose curve at least 0.9, where 1 is the maximum; inactive = score below 0.9.

Hepatocyte nuclear factor 6 (Homo sapiens), sequence (Q9UBC0 whole entry, looked up, the tested form may be a part): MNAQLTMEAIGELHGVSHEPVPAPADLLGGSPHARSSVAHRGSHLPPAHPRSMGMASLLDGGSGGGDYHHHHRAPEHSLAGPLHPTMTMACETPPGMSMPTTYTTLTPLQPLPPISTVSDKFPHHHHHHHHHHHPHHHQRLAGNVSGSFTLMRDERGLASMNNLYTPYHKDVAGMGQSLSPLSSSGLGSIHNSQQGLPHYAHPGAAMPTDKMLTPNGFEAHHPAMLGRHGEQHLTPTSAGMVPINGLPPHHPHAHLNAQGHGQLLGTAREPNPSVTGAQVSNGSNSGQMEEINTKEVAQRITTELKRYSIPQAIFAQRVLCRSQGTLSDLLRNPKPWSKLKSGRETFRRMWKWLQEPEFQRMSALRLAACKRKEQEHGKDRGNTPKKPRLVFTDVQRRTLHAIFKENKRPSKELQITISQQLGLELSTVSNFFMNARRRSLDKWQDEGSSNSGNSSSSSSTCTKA
Hypoxia-inducible factor 1-alpha (Homo sapiens), sequence (Q16665 whole entry, looked up): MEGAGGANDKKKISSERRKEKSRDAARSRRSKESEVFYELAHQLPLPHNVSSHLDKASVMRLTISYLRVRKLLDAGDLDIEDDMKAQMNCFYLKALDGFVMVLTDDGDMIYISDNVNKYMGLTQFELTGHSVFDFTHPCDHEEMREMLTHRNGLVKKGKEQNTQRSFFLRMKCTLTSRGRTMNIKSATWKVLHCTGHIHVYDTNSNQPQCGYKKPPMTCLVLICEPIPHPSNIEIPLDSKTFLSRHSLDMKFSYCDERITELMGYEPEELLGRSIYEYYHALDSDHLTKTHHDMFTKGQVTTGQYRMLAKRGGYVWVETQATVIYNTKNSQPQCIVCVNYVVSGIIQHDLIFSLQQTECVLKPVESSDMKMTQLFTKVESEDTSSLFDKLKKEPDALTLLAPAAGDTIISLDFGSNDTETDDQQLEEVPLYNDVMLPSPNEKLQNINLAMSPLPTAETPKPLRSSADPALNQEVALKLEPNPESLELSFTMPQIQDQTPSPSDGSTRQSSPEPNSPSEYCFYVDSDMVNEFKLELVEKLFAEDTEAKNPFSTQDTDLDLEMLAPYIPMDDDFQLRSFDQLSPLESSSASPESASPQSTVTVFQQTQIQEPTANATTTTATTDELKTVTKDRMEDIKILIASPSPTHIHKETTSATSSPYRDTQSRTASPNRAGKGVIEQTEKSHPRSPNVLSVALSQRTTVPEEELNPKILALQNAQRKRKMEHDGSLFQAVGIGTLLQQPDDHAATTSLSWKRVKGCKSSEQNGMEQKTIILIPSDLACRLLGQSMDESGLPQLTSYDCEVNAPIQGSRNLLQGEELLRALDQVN

Regarding `c1ccc(CNc2ncnc3c2ncn3C2CCCCO2)cc1` (centres undefined), the outcome in assay [1], in [2], in assay [3], in [4], in assay [5] and in assay [6] was inactive. The call in [7], in [8], in [9], in [10], in [11] and in assay [12] was inactive. The result in assay [13], in [14], in assay [15], in assay [16], in [17] and in assay [18] was inactive. Also, the AC50 in [19] was 23.3 µM (active).

For the compound `CC(C)(C)c1ccc(CCC=O)cc1`, the outcome in [1], in [2], in assay [3], in assay [4], in [6] and in assay [7] was inactive. The compound was classed as inactive in [8], in assay [9], in assay [10], in assay [11], in assay [12] and in assay [14]. Further, the result in assay [15], in assay [16], in assay [17], in assay [18], in [20] and in assay [19] was inactive. Further, the AC50 in assay [5] is 144 µM (active).

Consider `C=CC(C)(CCC=C(C)C)OC(C)=O` (centres undefined), for which the result in assay [1], in assay [2], in assay [3], in assay [4], in assay [5] and in [6] was inactive. The compound was called inactive in assay [7], in assay [8], in assay [9], in assay [10], in assay [11] and in assay [12]. For the same compound, the compound was classed as inactive in [14], in [15], in assay [16], in [17], in assay [18] and in [19].

With `CCc1ccccc1O`, the outcome in assay [1], in [2], in assay [3], in assay [4], in [5] and in [6] was inactive. Besides, the outcome in assay [7], in assay [8], in assay [9], in assay [11], in [12] and in assay [14] was inactive. Moreover, the result in assay [15], in assay [16], in [17], in [18], in [20] and in assay [19] was inactive.

For orientation: AC50 means the midpoint of the concentration-response curve, whichever way the signal moves.
